The campaign covered roughly 400,000 compounds. About 3,700 (0.93%) were called active. About 3% were inconclusive and are not listed. The call rests on the fitted dose curve; in most records, active means well fitted inhibition curve with a large enough effect; inconclusive means small, poorly fitted or top-dose-only effect, or another doubt; inactive means no such curve, though single readings can be large or run the other way. For the sample, actives were picked, then their nearest neighbours and some compounds at random.
biological target: Vitamin D3 receptor (Homo sapiens) (UniProt P11473); experiment: Inhibitors of the vitamin D receptor (VDR): qHTS; details: VDR-SRC2-3 peptide fluorescence polarization, 2 h; max response, negative = inhibition: stronger effect = lower value
Sequence (P11473 whole entry, looked up): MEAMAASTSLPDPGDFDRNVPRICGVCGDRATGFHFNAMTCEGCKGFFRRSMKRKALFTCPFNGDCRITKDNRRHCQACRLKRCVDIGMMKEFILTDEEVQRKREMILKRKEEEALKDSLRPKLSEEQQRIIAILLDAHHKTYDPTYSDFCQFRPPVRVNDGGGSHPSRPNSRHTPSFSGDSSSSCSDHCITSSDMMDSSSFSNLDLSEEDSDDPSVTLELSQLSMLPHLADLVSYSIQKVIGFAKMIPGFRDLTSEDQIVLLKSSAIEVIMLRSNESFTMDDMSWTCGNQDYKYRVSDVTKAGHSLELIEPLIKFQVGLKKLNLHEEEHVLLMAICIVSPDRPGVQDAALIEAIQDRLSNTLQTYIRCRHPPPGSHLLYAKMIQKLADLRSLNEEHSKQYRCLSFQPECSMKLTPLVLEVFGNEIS
How it was run: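 After 23 nl compound addition and a short centrifugation, plates sat for 2 hours at ambient temperature; polarization of fluorescence then indicated loss of VDR binding to peptide SRC2-3.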
On the % scale 0 is the no-effect control and ±100 the full control effect; potency means the concentration at half of the fitted maximal effect.

Compound	max response, negative = inhibition	Potency
CCNc1ncc2ncc(=O)n(Cc3cccc(OC)c3)c2n1	–	50.1 µM (active)
Cc1ccc(-n2c(=O)c3cccnc3n2CC(=O)Nc2ccccc2C(F)(F)F)cc1C	10.3% (inactive)	–
COc1cc(OC)c(C(=O)Nc2ccc(N(C)C)cc2)cc1OC	-2.21% (inactive)	–
CCN1CCC(O)(/C=C/c2ccc(C)cc2)C(C(=O)/C=C/c2ccc(C)cc2)C1 (stereo not drawn)	–	25.1 µM (active)
CCNCCC(=O)N1c2ccccc2Sc2ccc(NC(=O)OCC)cc21	-7.06% (inactive)	–
Cn1cc(-c2nc3cnc(N4CCNCC4)nc3n(CCC#N)c2=O)c2ccccc21	-5.94% (inactive)	–
Cc1ccc(C(=O)Nc2ccc3[nH]c(=O)c(=O)[nH]c3c2)cc1	-3.19% (inactive)	–
CCCN(CCC)CCCNC(=O)Cn1cc2c(n1)-c1c(oc(C(=O)N3CCCC3)c1C)CC2	4.81% (inactive)	–
CCOc1ccc(S(=O)(=O)N2CCN(C(=S)NCC3CCCO3)CC2)cc1 (stereo not drawn)	28.2% (inactive)	–
Cc1ccc(CS(=O)(=O)CCC(=O)NCc2ccc(F)cc2)cc1	-16.2% (inactive)	–
Cc1cccc(C(=O)Nc2ccc(C(=O)/C=C/c3cccs3)cc2)c1	5.44% (inactive)	–
O=C1NN(c2ccccc2)C(=O)/C1=C/c1ccc(-c2cccc(C(=O)O)c2)o1	–	89.1 µM (active)
CCOc1ccccc1CNC(=O)c1cnc2c(-c3ccc(OCC)c(OCC)c3)c(C)nn2c1C	12.6% (inactive)	–
CCCCCn1c(CCCNC(=O)c2ccccc2OC)nc2ccccc21	10.5% (inactive)	–
CCC1CCCCN1Cc1c(O)ccc2c(=O)c(Oc3ccccc3Cl)c(C(F)(F)F)oc12 (stereo not drawn)	-11.4% (inactive)	–
Cc1ccc(S(=O)(=O)c2nc(-c3cccs3)oc2NCc2cccnc2)cc1	-8.24% (inactive)	–
Cc1cc(C(=O)CCl)c(C)n1CC1COc2ccccc2O1 (stereo not drawn)	–	89.1 µM (active)
O=[N+]([O-])c1ccc(S(=O)(=O)N2CCN(c3nc(-c4ccccc4)nc4ccccc34)CC2)cc1	-8.98% (inactive)	–
CCc1nnc(NC(=O)C2CCN(C(=O)c3ccccc3C)CC2)s1	0.925% (inactive)	–
c1ccc(-c2cc3c(NCC4COc5ccccc5O4)ncnc3s2)cc1 (stereo not drawn)	3.5% (inactive)	–
COc1ccc(C(=O)CSc2c(C(C)C)cnc3c2c(=O)n(C)c(=O)n3C)cc1	-4.32% (inactive)	–
CCCCCCCCCc1ccc(OCCOCCOCCOCCOCCOCCOCCOCCOCCO)cc1	1.96% (inactive)	–
Cc1ccc(OCC(=O)Nc2ccc(Cl)c(-c3nc4ccccc4[nH]3)c2)cc1C	2.81% (inactive)	–
